Measured values from PubChem BioAssay AID1159580 (chemical genetic matrix, 2015).
Hit rate of the full screen: of about 5,500 compounds, about 2,000 (36%) were called active. About 18% were inconclusive and are not listed. Cut-off read from the data, not from the text of the source: active = normalized growth mostly below about 0.91 (no sharp cut-off); inconclusive = no clear call, values can overlap the other calls; inactive = mostly above about 0.92. Some of the results follow.

Assay: chemical genetic growth profiling, strain panel (AID 1159580);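 note: tested at 20 µM; growth read once vehicle control cultures reached saturation at 30 °C; 1 = growth at the plate median or of vehicle wells; lower values mean less growth of the strain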
Conditions: S. cerevisiae deletion strains, growth OD

Measured: normalized growth

CC(=O)NS(=O)(=O)c1ccc(NC(=O)c2ccccc2C(=O)O)cc1
inactive: locus YAL021C, strain ccr4, active compounds read low 1.01 | locus YAL026C, strain drs2, active compounds read low 1.02 | locus YAL030W, strain snc1, active compounds read low 1.02 | locus YBL061C, strain skt5, active compounds read low 1.01 | locus YBR009C, strain hhf1, active compounds read low 1.03 | locus YBR023C, strain chs3, active compounds read low 1.02 | locus YBR171W, strain sec66, active compounds read low 1.04 | locus YBR231C, strain swc5, active compounds read low 1.01 | locus YBR279W, strain paf1, active compounds read low 1.02 | locus YCL011C, strain gbp2, active compounds read low 1.01 | locus YCL016C, strain dcc1, active compounds read low 1.02 | locus YCL061C, strain MRC1, active compounds read low 1.02 | locus YCL069W, strain vba3, active compounds read low 1.02 | locus YCR088W, strain abp1, active compounds read low 1.01 | locus YDL005C, strain med2, active compounds read low 1.02 | locus YDL040C, strain nat1, active compounds read low 1.02 | locus YDR001C, strain nth1, active compounds read low 1.01 | locus YDR069C, strain doa4, active compounds read low 1.02 | locus YDR137W, strain rgp1, active compounds read low 1.04 | locus YDR159W, strain sac3, active compounds read low 1.04 | locus YDR195W, strain ref2 1.01 | locus YDR297W, strain sur2, active compounds read low 1.01 | locus YDR334W, strain swr1, active compounds read low 1.01 | locus YDR335W, strain msn5, active compounds read low 1.01 | locus YDR392W, strain spt3, active compounds read low 1.01 | locus YEL003W, strain gim4, active compounds read low 1.01 | locus YEL037C, strain rad23, active compounds read low 1.01 | locus YEL061C, strain CIN8 (second series), active compounds read low 1.02 | locus YER015W, strain faa2, active compounds read low 1.02 | locus YER016W, strain bim1, active compounds read low 1.02 | locus YER111C, strain swi4, active compounds read low 1.02 | locus YER155C, strain BEM2 (second series), active compounds read low 1.05 | locus YFR010W, strain ubp6, active compounds read low 1.02 | locus YGL167C, strain pmr1, active compounds read low 1.02 | locus YGL173C, strain kem1, active compounds read low 1.02 | locus YGL227W, strain vid30, active compounds read low 1.02 | locus YGL240W, strain doc1, active compounds read low 1.01 | locus YGL253W, strain hxk2, active compounds read low 1.02 | locus YHR013C, strain ard1, active compounds read low 1.02 | locus YHR027C, strain rpn1, active compounds read low 1.02 | locus YHR030C, strain SLT2, active compounds read low 0.958 | locus YHR079C, strain IRE1, active compounds read low 0.969 | locus YHR142W, strain chs7, active compounds read low 1.04 | locus YJL092W, strain hpr5, active compounds read low 1.01 | locus YJL095W, strain BCK1 (second series), active compounds read low 1.02 | locus YJL095W, strain BCK1, active compounds read low 0.972 | locus YJL115W, strain asf1, active compounds read low 1.02 | locus YJL129C, strain trk1, active compounds read low 1.03 | locus YJL154C, strain vps35, active compounds read low 1.02 | locus YJL164C, strain tpk1, active compounds read low 1.01 | locus YJL166W, strain qcr8, active compounds read low 1.02 | locus YJL187C, strain SWE1, active compounds read low 1.01 | locus YJR066W, strain TOR1, active compounds read low 0.949 | locus YKL160W, strain elf1, active compounds read low 1.02 | locus YKR026C, strain gcn3, active compounds read low 1 | locus YKR091W, strain srl3, active compounds read low 1.01 | locus YLL001W, strain dnm1, active compounds read low 1.01 | locus YLL026W, active compounds read low 1.02 | locus YLL041C, strain sdh2, active compounds read low 1.02 | locus YLR027C, strain aat2, active compounds read low 1.02 | locus YLR113W, strain HOG1, active compounds read low 0.976 | locus YLR221C, strain rsa3, active compounds read low 1.02 | locus YLR258W, strain gsy2, active compounds read low 1.01 | locus YLR262C, strain YPT6 (second series), active compounds read low 1.03 | locus YLR320W, strain mms22, active compounds read low 1.03 | locus YLR342W, strain FKS1, active compounds read low 1.01 | locus YLR357W, strain rsc2, active compounds read low 1.05 | locus YLR370C, strain arc18, active compounds read low 1.02 | locus YLR384C, strain iki3, active compounds read low 1.03 | locus YML120C, strain ndi1, active compounds read low 1.01 | locus YMR058W, strain fet3, active compounds read low 1.04 | locus YMR125W, strain sto1, active compounds read low 1.03 | locus YMR129W, active compounds read low 1.03 | locus YMR205C, strain PFK2, active compounds read low 1.02 | locus YMR231W, strain pep5, active compounds read low 1.02 | locus YNL071W, strain lat1, active compounds read low 1.02 | locus YNL183C, strain NPR1, active compounds read low 0.91 | locus YNL209W, strain ssb2, active compounds read low 1.02 | locus YNL248C, strain rpa49, active compounds read low 1.02 | locus YNL322C, strain KRE1 (second series), active compounds read low 1.01 | locus YNR049C, strain mso1, active compounds read low 1.01 | locus YOR001W, strain rrp6, active compounds read low 1.02 | locus YOR070C, strain gyp1, active compounds read low 1.01 | locus YOR080W, strain dia2, active compounds read low 1.01 | locus YOR083W, strain WHI5, active compounds read low 1.01 | locus YOR106W, strain vam3, active compounds read low 1.03 | locus YOR231W, strain MKK1, active compounds read low 0.953 | locus YOR265W, strain rbl2, active compounds read low 1.03 | locus YOR270C, strain vph1, active compounds read low 1.05 | locus YOR290C, strain snf2, active compounds read low 1.04 | locus YPL051W, strain arl3, active compounds read low 1.03 | locus YPL078C, strain atp4, active compounds read low 1.02 | locus YPL106C, strain sse1, active compounds read low 0.991 | locus YPL240C, strain hsp82, active compounds read low 1.01 | locus YPL256C, strain CLN2, active compounds read low 0.975
